# The entries come from a sample that favours hits as a whole.
# Pf apPOL inh = Pf-apPOL DNA polymerase inhibition | inhibition, % at 10 µM | Recombinant Pf-apPOL, molecular beacon fluorescence, 1.5 h | hit rate 0.25% among 210,000
# mHTT-CaM PPI inh = mHTT-calmodulin interaction abrogation; inhibition, % at 15 µM; hit rate 3.6% among 190,000; AlphaScreen His-mHTT/GST-CaM binding, luminescence;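 note: 0% = both proteins with DMSO and 100% = one protein alone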
# * marks the source's active call; other numbers are inactive results; nt = no result shown; ! = a repeat was not active. Cut-off read from the data, not from the text of the source: active = inhibition above about 50%; inactive = the rest.
SMILES,Pf apPOL inh,mHTT-CaM PPI inh
Cc1ccc(C2C3CCCC=C3C(C#N)=C(N)C2(C#N)C#N)cc1 (stereo unspecified),0,20
Cn1nc2c(c1NC(=O)c1cc(C(F)(F)F)cc(C(F)(F)F)c1)CCC2,-4,-10
Cn1c(CSCCOc2ccccc2)nnc1SCC(=O)c1ccc(Cl)cc1Cl,-7,nt
FC(F)Oc1ccccc1C1C=C(c2ccc(I)cc2)Nc2nnnn21 (stereo unspecified),-5,13
O=C1CCCC2=C1C(c1ccc(Cl)cc1)C1C(=O)c3ccccc3C1=N2 (stereo unspecified),11,66*
CCCNC(=O)c1ccc(-c2csc(C)n2)cc1,-3,-7
Oc1ccccc1-c1cc(-c2ccccc2)n[nH]1,-248,35
CN(C)c1ccc(NC2=C(n3nnc4ccccc43)C(=O)c3ccccc3C2=O)cc1,-9,51*
CCc1nc(-c2cccc(-c3noc(COc4ccccc4)n3)c2)cs1,-4,-25
CCCN1CCN(c2ncc3c(n2)CCN(Cc2cc(Br)cs2)C3)CC1,1,29
CCOc1ccccc1NC(=O)N1CC(CC)Oc2ccccc21 (stereo unspecified),-4,-49
O=C(c1cccn2c(=O)c3cc(Cl)ccc3nc12)N1CCc2ccccc2C1,-3,62*
Cc1ccc2nc(-c3cc(N=Cc4ccc([N+](=O)[O-])cc4)ccc3O)oc2c1,7,15
O=C(Nc1nnc(C2CC(=O)N(c3ccccc3)C2)o1)c1cccs1 (stereo unspecified),-5,56*
CCCN1CCN(c2ncc3c(n2)CCN(Cc2ccc(CC)cc2)C3)CC1,-4,16
COc1cc(/C=c2\sc3nc4ccccc4n3c2=O)c(Br)cc1OCC(=O)O,7,23
CCn1cc2c3c(cccc31)CN(C(=O)Nc1ccccc1OC)CC2,-1,29
Oc1cccc2ccc(Oc3cccc4cccnc34)nc12,-3,2
OCC(O)C(O)C(C=NNc1ccccc1)=NNc1ccccc1 (stereo unspecified),23,nt
O=C(C1CCN(Cc2ccc(OCc3ccccc3)cc2)CC1)N1CCN(c2ccccc2)CC1,-7,63*
O=C(c1ccco1)N1CCN(C(=O)C2CC2c2ccc3c(c2)OCO3)CC1 (stereo unspecified),-3,-14
Fc1ccc(CN2CCc3nc(Nc4ccc5c(c4)OCCO5)ncc3C2)cc1F,-3,53*
Cc1c(C=O)c(C=O)c(C)n1-c1ccc(N(C)C)cc1,-4,4
O=C(c1ccccc1)N1CCCC(c2ccnc(Nc3ccc(F)cc3)n2)C1 (stereo unspecified),-7,91*
CCCCN(CC)C(=O)c1ccccc1Br,-8,0
SMILES,Pf apPOL inh,mHTT-CaM PPI inh
COc1ccc(NC(=O)CN(c2ccc(Cl)cc2)S(C)(=O)=O)cc1Cl,6,-2
Cc1ccc(Cl)cc1N1CCN(c2ncnc3c2nc2n3CCCC2)CC1,1,99*
Nc1c(C(=O)NCc2ccco2)nnn1Cc1ccccc1Cl,-8,-2
CN(C)c1ccc(-c2c([C@H]3[C@@H]4C=CCC[C@@]4(C)C(=O)N3Cc3ccccc3)ccc3ccccc23)cc1,-5,50
Cc1noc(C)c1CC(=O)N1CCCC2(C1)Nc1ccccc1NC2=NC(C)(C)C (stereo unspecified),-2,34
CSc1nnc2c(n1)OC(c1ccc(Cl)cc1)N(C(C)=O)c1ccccc1-2 (stereo unspecified),7,54*
CCc1nc(SCC(=O)c2ccc(O)cc2O)n[nH]1,-4,71*
O=c1[nH]c2ccccc2n1CCCSc1nccc2ccccc12,-8,100*
N#CC1=C(N)N(c2ccccc2[N+](=O)[O-])C2=C(C(=O)CCC2)C1c1ccc2c(c1)OCO2 (stereo unspecified),-3,21
Cc1ccccc1N1CC(=O)NC1=O,-3,-10
Cc1ccc(NC(=O)N2CCC(c3nc4ccncc4n3C(C)C)C2)c(C)c1 (stereo unspecified),4,6
Cc1ccccc1NC(=O)C1CC(=O)N(CCc2c[nH]c3ccc(F)cc23)C1 (stereo unspecified),2,9
CN1CCN(C(=O)c2cccc(-c3nc(-c4ccc(F)cc4)no3)c2)CC1,0,-9
Cn1nc(-c2nc(-c3ccc(F)cc3)no2)c2c1CCN(C(=O)c1ccsc1)C2,1,17
COc1ccc(-c2nc3ccc(C)cn3c2NC(C)=O)cc1OC,8,8
Cc1cccc(-n2nc(C)c(C(=O)NCC(C)C)c2C(C)C)c1,-2,-1
CN(C)CCCNC(=O)c1cc2c(n1C)CCN(Cc1ccc(F)cc1)C2,2,96*
CC(C)(C)S(=O)(=O)C(C#N)=Cc1ccsc1,-8,nt
O=[N+]([O-])c1cc([N+](=O)[O-])c2oc(-c3ccccc3)c(Br)c2c1O,-1,96*
CC1Cc2ccccc2N1C(=O)c1ccc(N2CCCCC2)c([N+](=O)[O-])c1 (stereo unspecified),1,63*
COc1ccc(CNc2ccc3c(c2)CCC3)cc1,4,68*
COc1ccc(C2=NN(C(=O)CN3CCCCC3)C(c3ccc(C)cc3C)C2)cc1 (stereo unspecified),-7,100*
Cc1cc(=O)[nH]c(SCC(=O)Nc2cccc(C(F)(F)F)c2)c1C#N,2,13
COc1cc([N+](=O)[O-])ccc1NC(=O)CSc1nnnn1-c1ccccc1,-8,2
OC(CN1CCNCC1)Cn1c2ccccc2c2ccccc21 (stereo unspecified),3,1
SMILES,Pf apPOL inh,mHTT-CaM PPI inh
O=C1c2ccc(-c3nc4ccccc4c(=O)o3)cc2C(=O)N1C1CCCCC1,-24,3
COc1ccc(NC(=O)N2CCC3(CC2)NC(=O)c2ccccc2N3C)c(C)c1,-4,0
Cc1cccc(NC(=O)CCS(=O)(=O)c2ccc(Br)cc2)n1,-8,-1
O=c1ccc2c(Cl)cc(Cl)c(O)c2[nH]1,-3,12
COc1cccc(CC(=O)N2CCC(c3noc(-c4cccc(OC)c4)n3)CC2)c1,5,-1
O=[N+]([O-])c1ccccc1S(=O)(=O)n1cccn1,-3,7
CN1CCc2cc(C(CNC(=O)C(=O)Nc3cccc(C(F)(F)F)c3)N(C)C)ccc21 (stereo unspecified),-4,53*
COc1ccc(C2=NN3C(C2)c2cccc(OC)c2OC32CCCCC2)cc1OC (stereo unspecified),-10,52*
O=[N+]([O-])c1ccc(N2CCCCC2)cc1Sc1nc2ccccc2[nH]1,-3,24
O=C(C[C@H]1C(=O)N(Cc2ccccc2)C[C@@H]1Cc1ccccc1)Nc1ccc(Br)cc1,0,52*
O=C(c1ccccc1F)N1CCN(Cc2noc(-c3cccc(F)c3)n2)CC1,1,17
O=[N+]([O-])C1=Cc2ccccc2OC1c1ccccc1 (stereo unspecified),nt,36
COc1c(S(=O)(=O)n2nnc3ccccc32)ccc(Cl)c1Cl,-7,87*!
CN(Cc1ccccc1)C(=O)c1ccc(-c2ccc3c(c2)OCO3)s1,-4,-28
O=C(NN1C(=O)c2ccccc2C1=O)c1cccs1,-6,-3
O=C(Nc1cc(-c2cccs2)nn1CCO)c1ccccc1Cl,-8,-7
O=C(NCCN1CCN(c2cccc(C(F)(F)F)c2)CC1)C1(n2cccc2)CCCCC1,-5,97*
CN(C)c1cccc(C(=O)Nc2ccc3ncnc(N4CCCC4)c3c2)c1,9,76*
COc1cc([N+](=O)[O-])cc2c1NC(c1ccc(Br)cc1)C1CC=CC21 (stereo unspecified),-1,33
